Experimental data as given in PubChem BioAssay.
The source made the active and inactive calls. Unless noted, how the calls were made is not given here.

Assays:
[1] = resazurin metabolic signal in HepG2 cells – cell-based, resazurin fluorescence, 24 h, PK04 Diversity Set, profiling panel (AID 1172); conditions: HepG2 viability, higher = more signal
[2] = budding yeast growth changes without added modifier – OD600, strain BY4716, 24 h, basal condition, primary screen (AID 1173); conditions: S. cerevisiae BY4716 growth, OD600, 24 h; higher = more signal, called active from +8 up or from −8 down
[3] = viability profiling in MM1S myeloma cells – cell-based, resazurin fluorescence, basal, 24 h, PK04 Diversity Set, profiling panel (AID 1174); conditions: higher = more signal, called active from +8 up or from −8 down;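 further: MM1S multiple myeloma cell line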
[4] = target: Dihydroorotate dehydrogenase (quinone), mitochondrial (Plasmodium falciparum (isolate 3D7)) (UniProt Q08210); assay: inhibition of P. falciparum DHODH – biochemical, C-terminal His tag, absorbance 600 nm, primary screen (AID 1175); conditions: PfDHODH enzyme, DCIP absorbance 600 nm; higher = more signal, called active from +8 up or from −8 down;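 further: recombinant parasite enzyme with a five histidine tag at its C terminus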
[5] = inhibition of PAO1 biofilm formation – strain PAO1, LB-PBS medium, absorbance 600 nm, primary screen (AID 1176); conditions: P. aeruginosa PAO1 growth/biofilm, A600, 12 h; higher = more signal
[6] = growth modulation of vineyard yeast isolate – strain RM11-1a, OD600, basal, 24 h, primary screen (AID 1177);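 further: cultures grown under basal conditions with no added stressor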; conditions: S. cerevisiae RM11-1a growth, OD600, 24 h; higher = more signal, called active from +8 up or from −8 down
[7] = growth of efflux-deficient E. coli DRC39 – strain DRC39, OD650, 24 h, E. coli filamentation inducers, primary screen (AID 1178);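 further: growth measured as culture turbidity by optical density at 650 nm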; conditions: E. coli DRC39 acrAB, higher = more signal, called active from +8 up or from −8 down
[8] = growth of efflux-deficient E. coli DRC39 – strain DRC39, OD650, 48 h, E. coli filamentation inducers, primary screen (AID 1179);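 further: screen aims at cell division blockers that make cells filament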; conditions: E. coli DRC39 delta-acrAB growth, higher = more signal, called active from +8 up or from −8 down
[9] = viability profiling in RPMI8226 myeloma cells – cell-based, resazurin fluorescence, basal, 24 h, PK04 Diversity Set, profiling panel (AID 1180); conditions: higher = more signal;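 further: RPMI8826 multiple myeloma cell line at 5000 cells per well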
[10] = target: E3 ubiquitin-protein ligase XIAP (Homo sapiens) (UniProt P98170); assay: small molecules binding XIAP protein – biophysical, small-molecule microarray, fluorescence 635 nm, primary screen (AID 1181); conditions: higher = more signal;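 further: score merges 667 nm emission and signal to noise over triplicate slides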
[11] = tested on: XIP peptide (Xip251-270) binding; assay: XIP fragment 251-270 binding compounds – biochemical, small-molecule microarray, fluorescence 635/667 nm, 0.1 µg/mL protein, primary screen (AID 1182); conditions: fluorescent protein binding, 635 nm, higher = more signal, called active from +8 up or from −8 down
XIP peptide (Xip251-270) = assay: compounds binding XIP fragment 251-270 – biochemical, small-molecule microarray, fluorescence 635/667 nm, 0.5 µg/mL protein, primary screen (AID 1183); conditions: fluorescence 635 nm, higher = more signal
[12] = blood-stage malaria parasite viability loss – strain 3D7, DAPI fluorescence, 100 nL, primary screen (AID 1184);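 further: parasites grown inside human red blood cells in medium with human serum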; conditions: P. falciparum 3D7 growth, 3 d, higher = more signal
[13] = target: Homeobox protein Hox-A13 (Mus musculus) (UniProt Q62424); assay: disruptors of Hoxa13 oligonucleotide interaction – biochemical, fluorescence polarization, labeled oligonucleotide, primary screen (AID 1185); conditions: Hoxa13:DNA binding, 15 min, higher = more signal, called active from +8 up or from −8 down
[14] = blockers of DNA damage checkpoint Chk1 activation – imaging, HeLa, hydroxyurea, phospho-Chk1 antibody, percent positive cells, primary screen (AID 1186); conditions: hydroxyurea-induced phospho-Chk1 immunofluorescence imaging, higher = more signal
[15] = blockers of DNA damage checkpoint Chk1 activation – imaging, HeLa, hydroxyurea, phospho-Chk1 nuclear intensity, primary screen (AID 1187); conditions: hydroxyurea-induced phospho-Chk1 immunofluorescence imaging, higher = more signal

Chain of E3 ubiquitin-protein ligase XIAP (Homo sapiens) (P98170 whole entry, looked up, the tested form may be a part): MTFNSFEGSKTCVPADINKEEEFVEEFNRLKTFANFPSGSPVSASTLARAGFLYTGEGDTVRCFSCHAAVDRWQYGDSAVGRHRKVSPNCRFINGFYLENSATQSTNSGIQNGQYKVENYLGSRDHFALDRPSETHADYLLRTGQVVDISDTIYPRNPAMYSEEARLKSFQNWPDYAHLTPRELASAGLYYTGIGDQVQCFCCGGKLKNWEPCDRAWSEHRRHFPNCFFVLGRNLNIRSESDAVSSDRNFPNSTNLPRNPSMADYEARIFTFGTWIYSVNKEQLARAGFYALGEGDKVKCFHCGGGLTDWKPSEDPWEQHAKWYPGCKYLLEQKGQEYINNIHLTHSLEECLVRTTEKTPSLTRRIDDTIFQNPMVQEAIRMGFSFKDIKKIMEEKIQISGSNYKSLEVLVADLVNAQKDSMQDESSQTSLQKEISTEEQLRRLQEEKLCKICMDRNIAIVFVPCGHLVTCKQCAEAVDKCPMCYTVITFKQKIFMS
Chain of Homeobox protein Hox-A13 (Mus musculus) (Q62424 whole entry, looked up): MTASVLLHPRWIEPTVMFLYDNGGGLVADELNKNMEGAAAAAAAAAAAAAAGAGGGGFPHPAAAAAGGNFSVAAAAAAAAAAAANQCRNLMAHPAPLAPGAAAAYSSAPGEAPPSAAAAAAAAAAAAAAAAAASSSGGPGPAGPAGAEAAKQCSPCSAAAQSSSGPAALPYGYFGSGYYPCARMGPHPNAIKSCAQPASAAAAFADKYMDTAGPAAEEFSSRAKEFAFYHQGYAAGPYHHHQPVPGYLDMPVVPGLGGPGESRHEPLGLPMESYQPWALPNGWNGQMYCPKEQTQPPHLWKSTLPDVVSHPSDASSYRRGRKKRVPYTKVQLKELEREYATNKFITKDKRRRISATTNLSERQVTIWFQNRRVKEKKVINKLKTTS
Chain of Dihydroorotate dehydrogenase (quinone), mitochondrial (Plasmodium falciparum (isolate 3D7)) (Q08210 whole entry, looked up): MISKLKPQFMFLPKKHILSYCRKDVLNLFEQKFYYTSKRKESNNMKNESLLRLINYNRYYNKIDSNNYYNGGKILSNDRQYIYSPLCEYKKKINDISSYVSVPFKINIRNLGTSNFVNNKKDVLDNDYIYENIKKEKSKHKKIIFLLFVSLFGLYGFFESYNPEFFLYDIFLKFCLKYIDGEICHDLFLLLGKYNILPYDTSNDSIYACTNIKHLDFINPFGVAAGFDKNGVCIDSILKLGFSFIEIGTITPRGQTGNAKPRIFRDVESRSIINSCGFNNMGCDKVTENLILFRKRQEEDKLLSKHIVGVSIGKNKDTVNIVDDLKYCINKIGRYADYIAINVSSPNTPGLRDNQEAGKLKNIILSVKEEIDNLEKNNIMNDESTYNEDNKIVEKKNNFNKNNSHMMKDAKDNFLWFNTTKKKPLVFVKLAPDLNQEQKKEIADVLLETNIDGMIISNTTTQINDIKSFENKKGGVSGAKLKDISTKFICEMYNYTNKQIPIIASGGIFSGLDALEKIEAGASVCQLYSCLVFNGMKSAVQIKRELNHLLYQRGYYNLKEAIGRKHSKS

SMILES	z-score [1]	z-score [2]	z-score [3]	composite z-score [4]	z-score [5]	z-score [6]	z-score [7]	z-score [8]	z-score [9]	composite z-score [10]	composite z-score [11]	composite z-score (XIP peptide (Xip251-270))	z-score [12]	z-score [13]	z-score [14]	z-score [15]
COCCOC(=O)N1C(=O)[C@@]2(c3cc(C#Cc4ccc(OC)cc4)ccc31)[C@H](c1ccccc1OCCO)N1[C@H](c3ccccc3)[C@H](c3ccccc3)OC(=O)[C@H]1[C@@H]2C(=O)NC[C@H](O)c1ccccc1	0.48	2.55 (inactive)	-0.444 (inactive)	-1.22 (inactive)	3.27 (inactive)	3.17 (inactive)	0.418 (inactive)	0.127 (inactive)	-0.82	-0.0421	0.159 (inactive)	0.815	-1.8	-1.34 (inactive)	-0.203 (inactive)	-0.29 (inactive)
C=CCOC(=O)[C@H]1[C@@H]2C(=O)O[C@@H](c3ccccc3)[C@@H](c3ccccc3)N2[C@@H](c2ccc(OCCOC(=O)[C@@H]3C[C@@H]4C(=O)N[C@@H](CCCCNC(C)=O)C(=O)N4[C@@H]3c3ccc(O)cc3)cc2)[C@]12C(=O)Nc1ccccc12	-0.707	0.857 (inactive)	-0.0524 (inactive)	0.0572 (inactive)	1.83 (inactive)	1.74 (inactive)	-0.605 (inactive)	-1.35 (inactive)	-0.407	-0.0018	2.75 (inactive)	0.818	-1.8	-1.89 (inactive)	-0.731 (inactive)	0.21 (inactive)
COC(=O)[C@@]1(Cc2ccc(OC)cc2)[C@H]2c3cc(C(=O)N4CCCC4)n(CCN4CNCC4=O)c3C[C@H]2CN1C(=O)c1ccccc1	-0.66	0.818 (inactive)	-0.359 (inactive)	0.0916 (inactive)	1.68 (inactive)	1.22 (inactive)	-0.146 (inactive)	-0.199 (inactive)	0.0221	0.778	0.281 (inactive)	-0.35	-1.8	-4.34 (inactive)	0.525 (inactive)	0.163 (inactive)
CCCC#C[Si](O[C@H](CC)c1cn(Cc2cccc(Cl)c2)nn1)(C(C)C)C(C)C	0.345	-12.9 (active)	0.0454 (inactive)	-0.345 (inactive)	-0.0057 (inactive)	0.61 (inactive)	1.11 (inactive)	0.775 (inactive)	0.33	-0.0855	-0.0517 (inactive)	0.298	-0.0039	-0.759 (inactive)	-0.501 (inactive)	-0.675 (inactive)
CN1C(=O)C2C=CC(C(O)C#Cc3ccccc3)N(N3CCCCC3)C2C1=O (centres undefined)	-0.279	-0.375 (inactive)	-0.347 (inactive)	-1.07 (inactive)	0.614 (inactive)	-0.0362 (inactive)	-0.276 (inactive)	-0.884 (inactive)	-0.0142	-0.0474	1.34 (inactive)	0.84	-0.254	-4.72 (inactive)	-0.699 (inactive)	-0.674 (inactive)
C=C(COC)/C(=C/C[C@@H](OC(C)=O)c1ccc(OCCO)cc1)c1cnc2ccccc2c1	0.638	-1.39 (inactive)	0.748 (inactive)	-5.97 (inactive)	-0.128 (inactive)	-1.49 (inactive)	1.06 (inactive)	0.968 (inactive)	0.371	0.241	-0.263 (inactive)	0.554	-3.23	-6.01 (inactive)	0.136 (inactive)	-0.201 (inactive)
NC(=O)NCC#Cc1ccc2c(c1)[C@]1(C(=O)N2)[C@H](C(=O)Nc2nc3ccccc3s2)[C@H]2C(=O)O[C@H](c3ccccc3)[C@H](c3ccccc3)N2[C@@H]1c1ccccc1OCCO	0.446	0.32 (inactive)	-0.784 (inactive)	2.26 (inactive)	1.6 (inactive)	1.8 (inactive)	-0.846 (inactive)	-0.728 (inactive)	-0.651	0.711	0.478 (inactive)	0.606	-1.74	2.54 (inactive)	0.302 (inactive)	0.603 (inactive)
COCCOC(=O)N1C(=O)[C@@]2(c3cc(C#CC4(O)CCCCCC4)ccc31)[C@H](c1ccc(OCCO)cc1)N1[C@H](c3ccccc3)[C@H](c3ccccc3)OC(=O)[C@H]1[C@@H]2C(=O)N1CCN(c2ncccn2)CC1	-0.0209	2.29 (inactive)	-0.549 (inactive)	-1.64 (inactive)	2.57 (inactive)	3.15 (inactive)	-0.534 (inactive)	-0.477 (inactive)	-0.305	-0.0582	0.647 (inactive)	0.61	-2.06	0.253 (inactive)	-0.0615 (inactive)	0.22 (inactive)
Cc1ccc(S[C@]2(C(=O)NCCCN(C)C)CC(=O)N(Cc3cc(C(F)(F)F)cc(C(F)(F)F)c3)[C@@H]2c2ccc(CO)cc2)cc1	-0.144	-1.33 (inactive)	-0.522 (inactive)	-0.132 (inactive)	0.621 (inactive)	-0.607 (inactive)	0.0957 (inactive)	-0.339 (inactive)	-0.402	0.164	-0.497 (inactive)	-0.583	0.798	-2.68 (inactive)	0.112 (inactive)	-0.331 (inactive)
